Here are results for 93 molecules from PubChem BioAssay AID1851 (National Center for Advancing Translational Sciences (NCATS), 2009).

Molecules are shown by their SMILES. The whole screen tested about 16,000 compounds, of which about 4,000 (25%) were called active. Another 26% or so got no clear call; they are omitted. These entries were drawn from the full list. Unmarked numbers belong to inactive results. Calls follow the shape of the dose curve; as a rule, active = well fitted curve in the direction sought with a large enough effect; inconclusive = small, poorly fitted or top-dose-only effect, or effect the other way; inactive = no such curve, though single readings can be large or run the other way.
% is scaled to controls: 0 for no effect and ±100 for the full control effect.

The target of this experiment is Cytochrome P450 2C9 (Homo sapiens) (UniProt P11712). In words: Cytochrome panel assay with activity outcomes. As to conditions: recombinant CYP, pro-luciferin dealkylation, luminescence, p450-cyp2c9; series mostly up to 57.1 µM.
Cytochrome P450 2C9 (Homo sapiens), sequence (P11712 whole entry, looked up): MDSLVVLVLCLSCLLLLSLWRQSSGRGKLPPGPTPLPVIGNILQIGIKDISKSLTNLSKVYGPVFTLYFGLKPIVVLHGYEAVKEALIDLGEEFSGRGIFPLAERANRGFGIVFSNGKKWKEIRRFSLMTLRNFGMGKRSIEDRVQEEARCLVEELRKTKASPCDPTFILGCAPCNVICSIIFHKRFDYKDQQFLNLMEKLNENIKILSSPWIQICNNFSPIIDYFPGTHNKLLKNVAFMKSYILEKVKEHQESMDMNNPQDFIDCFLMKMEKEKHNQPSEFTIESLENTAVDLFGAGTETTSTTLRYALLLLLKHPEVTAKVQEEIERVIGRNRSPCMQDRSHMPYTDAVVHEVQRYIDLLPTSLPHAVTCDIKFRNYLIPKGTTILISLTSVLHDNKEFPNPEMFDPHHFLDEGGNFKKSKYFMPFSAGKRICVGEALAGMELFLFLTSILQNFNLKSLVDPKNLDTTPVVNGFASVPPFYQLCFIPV
Take `CCOC(=O)N/N=C1/C[C@@H](O)[C@@H](O)[C@@H]2[C@@H]3C(=O)N(C4CCCCC4)C(=O)[C@H]3CC[C@H]12`: the activity, negative = inhibition was -8.52% [at 11.4 µM]. On to `CCCn1c(=O)c2[nH]c(-c3ccc(OCC(=O)NCCN)cc3)nc2n(CCC)c1=O`, for which the AC50 result is “inactive”. For the molecule `CCCc1nnc(NC(=O)Cn2cnc3ccccc3c2=O)s1`, the AC50 is 17.8 µM (active). On the same count and under the same terms, as for `N[C@@H]1CONC1=O`, the entry is “inactive”. As to `CCCCOc1ccc(S(=O)(=O)Nc2cccnc2)cc1`, the half-maximal activity concentration (AC50) was 1.26 µM (active).

Take `Cc1ccc(Cn2nnc3c(=O)[nH]c(C4CCN(C(=O)Cc5cccs5)CC4)nc32)cc1`: the AC50 is 0.708 µM (active). For `CC(C)=CCC/C(C)=C/CO/N=C1/C[C@@H](O)[C@@H](O)[C@@H]2[C@@H]3C(=O)N(Cc4ccccc4)C(=O)[C@H]3CC[C@@H]12`, the activity, negative = inhibition was 24.4% [at 11.4 µM].

Consider `c1ccc(-c2cccc(N3CC[C@@]4(CCCNC4)C3)c2)cc1`, for which the AC50 result was “inactive”. With `Cc1cc(C(=O)C(=O)NC(C)C)c(C)n1-c1ccc([N+](=O)[O-])cc1`, the AC50 result is “inactive”. `O=C(O)Cc1cccnc1`: the activity, negative = inhibition is 12.8% [at 11.4 µM]. Still for that read-out and setting: as for `c1ccc(CCCNc2nnnc3ccccc23)cc1`, the figure is -19.1% [at 11.4 µM]. Take `COc1ccc(-c2cc(C(F)(F)F)n3nc(C(=O)NCc4ccco4)c(Cl)c3n2)cc1`: the AC50 was 0.398 µM (active).

Take `Cc1ccc(N(Cc2ccccc2)Cc2ccccc2)cc1`: the activity, negative = inhibition was -16.6% [at 11.4 µM]. `O=C(C1CCCN(S(=O)(=O)c2cccc3nsnc23)C1)N1CC=C(c2ccccc2)CC1` (stereo not drawn): the AC50 is 1.41 µM (active). `O=C(N/N=C/c1ccco1)/C(=C/c1cccc([N+](=O)[O-])c1)NC(=O)c1ccccc1`: the AC50 result is “inactive”. On the same count and under the same terms, as for `COc1ccc([C@@H]2CC(=O)c3c(O)cc(O)cc3O2)cc1O`, the figure is 10 µM (active); as for `CCS(=O)(=O)N1CCC(C(=O)NCC2CCCO2)CC1` (stereo not drawn), “inactive”. `c1ccc2c[n+](Cc3ccnc4ccccc34)ccc2c1`: the activity, negative = inhibition was -6.16% [at 11.4 µM]. As for `O=C1[C@@H]2C=CC=CC2=NC(=S)N1CCN1CCC(=C(c2ccc(F)cc2)c2ccc(F)cc2)CC1`, the AC50 was 31.6 µM (active). On to `Cc1cc(C)n(-c2nc3c(c(=O)[nH]c(=O)n3C)n2CC(C)C)n1`, for which the AC50 entry is “inactive”.

As for `Cc1c(NC(C)C)c(=O)n(-c2ccccc2)n1C`, the activity, negative = inhibition is -9.77% [at 25.6 µM]. For the molecule `Cc1ccccc1OCCCn1c(=O)sc2ccccc21`, the AC50 was 5.01 µM (active). In the case of `Cc1n[nH]c(C)c1S(=O)(=O)N1CCC(C(=O)O)CC1`, the AC50 result is “inactive”. In the case of `C#CCCCO/N=C1/C[C@@H](O)[C@@H](O)[C@@H]2[C@@H]3C(=O)N(Cc4ccccc4)C(=O)[C@H]3CC[C@@H]12`, the activity, negative = inhibition was -2.53% [at 11.4 µM]. With `Cn1c(=O)cc(OCCCC(=O)N2CCN(c3ccccc3)CC2)c2ccccc21`, the concentration at half-maximal activity (AC50) is 2.51 µM (active).

On to `COc1cccc(-c2cc(C(F)(F)F)nc(N3CCOCC3)n2)c1`, for which the AC50 was 15.8 µM (active). Regarding `CCCCCC/C(C)=C1/SC(=S)NC1=O`, the AC50 was 5.01 µM (active). On the same count and under the same terms, the result for `Cc1ccc(C(=O)C2=C(O)C(=O)N(CCCn3ccnc3)C2c2ccc(OC(C)C)cc2)o1` (stereo not drawn) reads 11.2 µM (active). As to `Cc1cnc(CNc2ncncc2-c2ccccc2C#N)cn1`, the activity, negative = inhibition was -5.28% [at 2.29 µM]. With `N#Cc1c(-c2cccs2)nc(SCC(=O)c2cccs2)[nH]c1=O`, the AC50 was 0.708 µM (active).

For `Cc1cc(C)n(-c2ccc(C(=O)Nc3cc(C(F)(F)F)ccc3N3CCOCC3)cc2)n1`, the AC50 was 0.0794 µM (active).

`Cc1ccc(S(=O)(=O)N[C@H]2COC(=O)C/C=C\[C@@H](C)[C@H](NS(=O)(=O)c3ccc(C)cc3)COC(=O)[C@H](C)NC(=O)C/C=C\[C@H]2C)cc1`: the activity, negative = inhibition is 15.4% [at 11.4 µM].

Consider `Cc1ccc(COc2coc(CO)cc2=O)cc1`, for which the AC50 result is “inactive”. On the same count and under the same terms, the result for `CSc1nc2ccccc2cc1/C=C(\C#N)c1ccccc1` reads 3.98 µM (active); that for `CC(=O)Nc1ccc([N+](=O)[O-])cn1`, “inactive”. Same read-out and setting: as for `Cc1nc2ccccc2n1CC(=O)N/N=C\C=C\c1ccccc1`, the figure is 7.08 µM (active); as for `CCn1c(SCC(=O)N/N=C/C=C\c2ccccc2[N+](=O)[O-])nnc1-c1ccccc1`, “inactive”; as for `COc1ccc(N2C(=O)NC(NC(=O)c3ccncc3)(C(F)(F)F)C2=O)cc1` (stereo not drawn), 6.31 µM (active). As to `O=C(N/N=C1/C[C@@H](O)[C@@H](O)[C@@H]2[C@H]3C(=O)N(c4ccc(F)cc4F)C(=O)[C@@H]3CC[C@H]12)OCc1ccccc1`, the activity, negative = inhibition is -11.6% [at 11.4 µM].

On to `N=c1ccn2c(n1)O[C@H]1[C@@H](OP(=O)(O)O)[C@H](CO)O[C@H]12`, for which the activity, negative = inhibition was 5.28% [at 11.4 µM]. `CCNc1ncc2nc(-c3ccccc3)c(=O)n(C)c2n1`: the AC50 was 12.6 µM (active). Still for that read-out and setting: the result for `CNc1ncnc2c1ncn2[C@@H]1O[C@@H](CO)[C@H](O)[C@@H]1O` reads “inactive”; that for `O=S(=O)(Nc1ccc(Cc2ccncc2)cc1)c1cccs1`, 0.02 µM (active). Consider `COc1ccc(N=C2S/C(=C\c3ccc(C)s3)C(=O)N2CC(C)C)cc1`, for which the half-maximal activity concentration (AC50) was 7.08 µM (active). Same read-out and setting: the result for `CCNc1ncc2nc(-c3ccc(Cl)cc3)c(=O)n(Cc3ccc(F)cc3)c2n1` reads “inactive”; that for `CC1CCOC2(O1)C(=O)N(CN1CCN(c3ccccc3F)CC1)c1ccccc12` (stereo not drawn), “inactive”. In the case of `CCc1ccc(C(CC(=O)c2ccc(Cl)cc2)C(=O)O)cc1` (stereo not drawn), the AC50 is 10 µM (active).

`CCOc1ccc2nc3cc(N=Nc4ccc(N)nc4N)ccc3c(N)c2c1`: the activity, negative = inhibition is 1.7% [at 11.4 µM]. Take `C[N+]1(C)CCC(=C(c2ccccc2)c2ccccc2)CC1`: the activity, negative = inhibition is 8.49% [at 25.6 µM]. On to `O=S(=O)(c1ccccc1)N1CCC2(CC1)CN(Cc1nccs1)C2`, for which the AC50 result is “inactive”.

Consider `COC(=O)C/C=C\[C@@H](C)[C@@H](/C=N\OC[C@@H]1O[C@H](c2ccccc2)C=C[C@@H]1Oc1ccc(OC)cc1)NS(=O)(=O)c1ccc(C)cc1`, for which the AC50 is 1.26 µM (active). Still for that read-out and setting: as for `CC(C)NC(=O)N1CCC2(CC1)CCN(C(=O)c1cccn1C)CC2`, the entry is “inactive”; as for `Cc1cc(NC(=O)C2=C(O)c3ccccc3S(=O)(=O)N2C)no1`, “inactive”. In the case of `O=C(O)c1cccnc1SCC(=O)N1CCCCCC1`, the AC50 result is “inactive”. On the same count and under the same terms, the result for `COc1ccc2oc(C(=O)c3ccccc3)c(N)c2c1` reads 11.2 µM (active). Consider `COCC(=O)N1CCC2(CC1)CCN(c1ncccn1)CC2`, for which the AC50 result was “inactive”. Consider `O=P(O)(O)CCP(=O)(c1ccccc1)c1ccccc1`, for which the AC50 entry was “inactive”. Still for that read-out and setting: as for `COc1ccc(NC(=O)CSc2nnc(C3CC3)n2-c2ccccc2)cc1`, the figure is 10 µM (active); as for `Cc1cc(C(=O)CSc2nnc(N)s2)c(C)n1CCc1ccc(F)cc1`, 1.12 µM (active); as for `CC(=O)N(C)c1nnc(-c2cnccn2)s1`, “inactive”. As for `COc1ccccc1N1CCN(CCCCNC(=O)c2ccc3ccccc3c2)CC1`, the AC50 result is “inactive”.

Regarding `CCCCCCCCCCCCCCCC(=O)NC(C)C`, the AC50 entry was “inactive”. The same measure, in the same setting: the result for `Cc1cc(=O)n2c3ccccc3n(CC(O)CN3CCCCC3)c2c1C#N` (stereo not drawn) reads “inactive”. With `CC1=c2c(oc3cc(O)c(Nc4c(C)cc(O)cc4O)c(C)c23)=CC(=O)C1=Nc1c(C)cc(O)cc1O`, the concentration at half-maximal activity (AC50) was 3.16 µM (active). Same read-out and setting: as for `O=C(OC(C(=O)O)C(OC(=O)c1ccccc1)C(=O)NCc1ccccc1)c1ccccc1` (stereo not drawn), the entry is “inactive”; as for `CCNc1ncc2nc(-c3ccc(Cl)cc3)c(=O)n(C3CC3)c2n1`, “inactive”; as for `O=C(CCN1CCN(c2ccccc2F)CC1)Nc1ccccc1F`, 3.98 µM (active). As to `COc1ccccc1CNc1ncnc2ccc(-c3cccnc3)cc12`, the activity, negative = inhibition is 6.62% [at 2.29 µM]. Take `CS(=O)(=O)c1ccc(/C=N\NC(N)=S)cc1`: the activity, negative = inhibition is -1.25% [at 11.4 µM].

Take `O=C1c2ccccc2C2=Nc3ccccc3SC(c3ccccc3F)C12` (stereo not drawn): the concentration at half-maximal activity (AC50) was 0.0891 µM (active).

On to `COC(=O)[C@@H]1CC[C@H](C)[C@@H](c2ccc(C)cc2)N1C(=O)c1ccc(/C=N\OC[C@@H](O)COCc2ccco2)cc1`, for which the AC50 was 3.98 µM (active). For the molecule `Clc1ccc(CSc2ncnc3c2ncn3[C@@H]2CCCCO2)cc1`, the activity, negative = inhibition was -17.8% [at 11.4 µM]. For `COc1ccc(-c2oc3ccccc3c(=O)c2OC(=O)c2ccc(C)cc2)cc1`, the AC50 was 1.26 µM (active). The same measure, in the same setting: the result for `COc1ncc2nc(-c3cccs3)c(=O)n(-c3ccccc3)c2n1` reads “inactive”. Same read-out and setting: as for `CS(=O)(=O)N1CCC2(CC1)CN(Cc1cc(C(F)(F)F)cc(C(F)(F)F)c1)C2`, the entry is “inactive”; as for `Cc1ccc2nc(SCC(=O)NCc3cccs3)c(C#N)cc2c1`, “inactive”. Take `CO[C@H]1COC(=O)[C@@H](C)COC(=O)[C@@H](COCc2ccccc2)NC(=O)C/C=C\[C@H]1C`: the activity, negative = inhibition was 6.52% [at 11.4 µM]. Turning to `Cc1ccc(OCCNC(=O)c2cc(-n3cnnc3)ccc2Cl)cc1C`, the AC50 was 11.2 µM (active). In the case of `Cc1nc2cnc(Nc3ccccc3)nc2n(Cc2cccs2)c1=O`, the AC50 result was “inactive”.

For the molecule `Cc1cc(CC(=O)O)n(C)c1C(=O)c1ccc(Cl)cc1`, the activity, negative = inhibition is -17.2% [at 25.6 µM].

Consider `O=C(CN(C(=O)CSc1nc2ccccc2o1)c1cccc(F)c1)NC1CCCCC1`, for which the half-maximal activity concentration (AC50) is 2.24 µM (active).

On to `Cc1cc(O)c(-c2cc(O)c(C)cc2O)cc1O`, for which the AC50 is 1.26 µM (active). The same measure, in the same setting: the result for `CC(C)(CO)[C@H](O)C(=O)NCCCO` reads “inactive”. Consider `COC(=O)C1=C(C)NC(C)=C([N+](=O)[O-])[C@H]1c1ccccc1C(F)(F)F`, for which the AC50 was 2 µM (active).

With `N#Cc1c(-c2ccccc2)nc(-c2ccccc2)[nH]c1=O`, the concentration at half-maximal activity (AC50) is 0.316 µM (active). As to `COC(=O)[C@@]1(Cc2ccc(OC)cc2)[C@@H]2C(=CC(=O)[C@H]2CC(=O)C(=O)N2CCCC2)CN1C(=O)c1ccccc1`, the AC50 is 10 µM (active).

On to `Cn1c(=O)c(C(=O)CN2CCOCC2)c(N)n(Cc2ccccc2)c1=O`, for which the AC50 entry is “inactive”. On the same count and under the same terms, the result for `CCOC(=O)C1CCCN(C(=O)c2cc3nc(-c4ccc5c(c4)OCO5)cc(C(F)(F)F)n3n2)C1` (stereo not drawn) reads 6.31 µM (active); that for `O=C(NNc1cccc(Cl)n1)Nc1ccccc1Cl`, “inactive”. As to `CN(C)C(=O)c1ccc(-c2cncnc2NCc2cccs2)cc1`, the activity, negative = inhibition was -0.243% [at 2.29 µM]. The same measure, in the same setting: as for `CCOc1ccc2c(ccc(/C=C\c3cc(C)c4cccnc4c3O)[n+]2C)c1`, the figure is 5.89% [at 11.4 µM]. Consider `CCN(CC)CCOC(=O)[C@@H](c1ccccc1)C1CCCCC1`, for which the AC50 entry is “inactive”. With `CN1CCc2nc(N)nc(-c3nc(N)nc4c3CN(C)CC4)c2C1`, the activity, negative = inhibition was 5.01% [at 11.4 µM].
